An excerpt weighted towards active compounds, which were near 19% of everything screened.
Giardia kill = kills Giardia lamblia; activity change, % at 7.66 µM, hits read low; AID 540267; Giardia lamblia trophozoite viability; 340,000 tested, 0.15% active; in the data active = activity change below about -80%; inconclusive = between about -30% and that limit;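 also: parasites exposed to compound for two days anaerobically before the ATP read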
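Luminescence from cellular ATP indicates surviving trophozoites (100 cells/well) following 48 hrs anaerobic compound treatment at 37 deg C; signal develops 15-30 min at room temperature.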
ELG1 repair inh = inhibitors of ELG1-dependent DNA repair in HEK293T cells. HEK293T ELG1-luciferase reporter, luminescence, 16 h; DNA damage induced by 5-fluorouridine. Potency, µM (titrated, usually from 46.1 µM), without a hit: at the top dose activity change, negative = inhibition, hits mostly inhibitors. 330,000 tested, 2.3% active. AID 504467; also: potency is read from the fitted curve at half-maximal effect; nearly all actives have a fitted effect of over 55% in size
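In this reporter screen, reduction of luminescence relative to DMSO vehicle indicated activity. Compounds and 5-fluorouridine were added together to 2,000 cells per well, incubated for 16 hr at 37 °C, then developed with ONE-Glo.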
TDP1 cell noCPT = qHTS for Inhibitors of human tyrosyl-DNA phosphodiesterase 1 (TDP1): qHTS in cells in absence of CPT; 420,000 tested, 15% active; DT40 Tdp1-/- hTDP1 cells, no CPT, ATP luminescence, 48 h; Potency, µM (highest dose often 46.2 µM), for the others: at the top dose activity change, negative = growth inhibition, hits mostly inhibitors; also: potency is read from the fitted curve at half-maximal effect; nearly all actives have a fitted effect of over 55% in size
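Stably hTDP1-transfected Tdp1-null chicken DT40 cells were treated with library compounds minus camptothecin and grown for at least 48 hr at 37 °C, after which cellular ATP was quantified by luminescence.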
TDP1 inh = TDP1 (human) enzyme inhibition | recombinant TDP1, AlphaScreen DNA substrate cleavage | Potency, µM (highest dose often 130 µM), inactives show at the highest dose activity change, negative = inhibition, actives largely listed as inhibitors | 350,000 tested, 0.28% active; also: potency is read from the fitted curve at half-maximal effect; nearly all actives have a fitted effect of over 40% in size
Target sequence (Q9NUW8 whole entry, looked up): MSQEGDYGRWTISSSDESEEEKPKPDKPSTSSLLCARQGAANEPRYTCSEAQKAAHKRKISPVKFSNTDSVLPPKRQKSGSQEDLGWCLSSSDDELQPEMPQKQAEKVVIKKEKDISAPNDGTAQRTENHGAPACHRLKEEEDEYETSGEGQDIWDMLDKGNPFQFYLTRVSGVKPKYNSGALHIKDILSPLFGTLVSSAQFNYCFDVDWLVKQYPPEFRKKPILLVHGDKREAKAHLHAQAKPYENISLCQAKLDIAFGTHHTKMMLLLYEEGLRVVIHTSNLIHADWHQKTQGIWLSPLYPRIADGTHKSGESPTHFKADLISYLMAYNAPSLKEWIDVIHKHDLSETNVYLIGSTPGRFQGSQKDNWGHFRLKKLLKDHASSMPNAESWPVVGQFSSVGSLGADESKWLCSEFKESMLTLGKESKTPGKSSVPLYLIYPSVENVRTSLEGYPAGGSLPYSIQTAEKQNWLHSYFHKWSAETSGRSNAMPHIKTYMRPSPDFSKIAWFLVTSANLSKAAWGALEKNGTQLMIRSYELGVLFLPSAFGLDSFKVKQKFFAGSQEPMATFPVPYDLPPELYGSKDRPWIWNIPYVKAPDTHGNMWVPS
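Enzyme-compound mixtures sat 15 min at room temperature, followed by a 5 min reaction with 15 nM final substrate and 10 min with AlphaScreen beads. Recombinant human Tdp1 was used at 1 nM final.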
IL1B secr inh = blocks inflammasome-driven IL-1 beta release. THP-1 LPS/ATP IL-1B secretion, AlphaLISA, 16 h; hits give low values. activity change, % at 57.5 µM. 360,000 tested, 4.7% active. AID 743279; in the data active = activity change below about -50%; inconclusive = mostly about -30% to -49%
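THP-1 cells pretreated 1 hr with compounds (up to 57.5 uM final), then stimulated with LPS (250 ng/mL final) plus ATP (1.25 mM final); secreted IL-1B measured by AlphaLISA after 16 hr, decreased signal indicating inhibition.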
TDP1 cell CPT = growth inhibition of DT40 Tdp1-/-;hTDP1 cells with camptothecin (screen for TDP1 inhibitors). AID 686979. chicken DT40 Tdp1-/-;hTDP1 cells + 20 nM CPT, ATP luminescence, 48 h. 420,000 tested, 12% active. Potency, µM (highest dose often 46.2 µM), for inactives: at the top dose activity change, negative = growth inhibition, usual class: inhibitors; also: potency is read from the fitted curve at half-maximal effect; nearly all actives have a fitted effect of over 55% in size
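Chicken DT40 Tdp1-/- cells stably complemented with human TDP1 were seeded at 400 cells/well in medium containing 20 nM camptothecin, exposed to pin-transferred compounds, and grown at 37 °C for at least 48 hr. Viability was read as ATP luminescence.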
Numbers without * were called inactive; [ ] = dose if it differs, or a comment. Unless noted, calls follow the shape of the dose curve; as a rule, active = well fitted curve in the direction sought with a large enough effect; inconclusive = small, poorly fitted or top-dose-only effect, or another doubt; inactive = no such curve, though single readings can be large; an effect the other way counts as inactive or inconclusive. % is scaled to controls: 0 for no effect and ±100 for the full control effect.

Screening CCc1cc(C(=O)N2CCN(c3ccccc3OC)CC2)sc1C returned Giardia kill 23.2, ELG1 repair inh inconclusive, TDP1 cell noCPT 16.4µM*, TDP1 inh 2.3%, IL1B secr inh -13.5 and TDP1 cell CPT inconclusive.
For Cc1ccnc(NCc2cc(Cl)cc(Cl)c2O)c1 the results were TDP1 cell noCPT -16.8%, IL1B secr inh 15.9 and TDP1 cell CPT -5.6%.
`CCc1ccc(CNc2ccc(N3CCN(C(C)=O)CC3)cc2)cc1` gave Giardia kill 47.8, ELG1 repair inh inconclusive, TDP1 cell noCPT 18.4µM*, TDP1 inh 11.6%, IL1B secr inh -3.8 and TDP1 cell CPT -18.7%.
`Cc1c(C)c2c(c(C)c1O)CCC(C)(COc1ccc(CC3SC(=O)NC3=O)cc1)O2` (stereo not given) gave TDP1 cell noCPT 13µM*, TDP1 inh 25.2% and TDP1 cell CPT 13µM*.
Screening CCCN1CCN(CCCNC(=O)c2cnn(-c3ccc(F)cc3)c2-n2cccc2)CC1 returned TDP1 inh 0.0%.
For O=C(Nc1cccc(S(=O)(=O)N2CCCCC2)c1)c1ccco1 the results were Giardia kill -9.4, ELG1 repair inh 1.0%, TDP1 cell noCPT inconclusive, TDP1 inh 1.5%, IL1B secr inh 4.0 and TDP1 cell CPT -26.4%.
`Cc1nnc(Cc2ccccc2)c2n[nH]c(C)c12` gave TDP1 cell noCPT 0.731µM*, IL1B secr inh -19.2 and TDP1 cell CPT 0.731µM*.
O=C(CCNS(=O)(=O)c1ccc2c(c1)CCN2C(=O)C1CC1)Nc1ccc(F)cc1F was read as TDP1 cell noCPT 13µM*, TDP1 inh 3.3% and TDP1 cell CPT 8.2µM*.
For CCOC(=O)N1CCC(Nc2c(Nc3ccc(F)cc3)c(=O)c2=O)CC1 the results were Giardia kill -15.9, ELG1 repair inh 2.1%, TDP1 cell noCPT -11.0%, TDP1 inh 4.5%, IL1B secr inh 30.7 and TDP1 cell CPT -18.1%.
For CCc1ccc(S(=O)(=O)c2cn(Cc3ccccc3F)c3cc(OC)c(OC)cc3c2=O)cc1 the results were TDP1 cell noCPT inconclusive, TDP1 inh 3.8% and TDP1 cell CPT 14.6µM*.
For COCC(C)n1c(C)cc(C(=O)CSc2nnc(Nc3ccccc3F)s2)c1C (stereo not given) the results were Giardia kill -0.2, ELG1 repair inh inconclusive, TDP1 cell noCPT inconclusive, TDP1 inh 7.6%, IL1B secr inh -16.4 and TDP1 cell CPT 23.1µM*.
Screening COc1ccc(NS(=O)(=O)c2cccc(C(=O)N3CCCCCCC3)c2)cc1 returned Giardia kill -7.9, ELG1 repair inh -3.7%, TDP1 cell noCPT 14.6µM*, TDP1 inh 0.4%, IL1B secr inh 0.0 and TDP1 cell CPT inconclusive.
For CCc1ccc2c(COC(=O)C3CC(=O)N(CCc4ccccc4)C3)cc(=O)oc2c1 (stereo not given) the results were Giardia kill -11.0, ELG1 repair inh inconclusive, TDP1 cell noCPT -9.2%, TDP1 inh 1.3%, IL1B secr inh 17.1 and TDP1 cell CPT -19.5%.
For O=C(c1ccc(Br)cc1)N1CCCc2ccccc21 the results were Giardia kill -15.2, ELG1 repair inh 2.9%, TDP1 cell noCPT inconclusive, TDP1 inh 1.6%, IL1B secr inh 5.7 and TDP1 cell CPT -5.0%.
`COc1ccc(CCCc2nnc(SCC(=O)Nc3cc(F)ccc3C)o2)cc1` gave TDP1 cell noCPT 11.6µM* and TDP1 cell CPT inconclusive.
`Cc1cc(N/N=C/c2ccc(F)cc2)nc(NCc2ccccc2)n1` gave Giardia kill -14.5, ELG1 repair inh 0.0%, TDP1 cell noCPT 11.6µM*, IL1B secr inh -96.5* and TDP1 cell CPT 8.2µM*.
`COc1ccc(N2CCN(c3ccc(C(=O)O)cc3[N+](=O)[O-])CC2)cc1` gave Giardia kill 5.0, ELG1 repair inh inconclusive, TDP1 cell noCPT 8.1%, IL1B secr inh -3.2 and TDP1 cell CPT 20.5%.
CCOc1ccc(N2C(=O)C(Cl)=C(Nc3ccccc3O)C2=O)cc1 was read as Giardia kill 0.6, ELG1 repair inh inconclusive, TDP1 cell noCPT 12.6µM*, TDP1 inh 11.7%, IL1B secr inh -9.5 and TDP1 cell CPT 20.6µM*.
`CC(C)(C)C(=O)N1CCN(c2nc3ccc(Br)cc3s2)CC1` gave Giardia kill -3.2, ELG1 repair inh inconclusive, TDP1 cell noCPT 16.4µM*, TDP1 inh -5.1%, IL1B secr inh -2.0 and TDP1 cell CPT 16.4µM*.
`Cc1cc(C(=O)CSc2nnc(-c3ccc(Cl)cc3)n2CC2CCCO2)c(C)n1C` (stereo not given) gave Giardia kill 14.2, ELG1 repair inh 1.7%, TDP1 cell noCPT 23.1µM*, TDP1 inh 1.5%, IL1B secr inh -1.6 and TDP1 cell CPT 11.6µM*.
COc1cccc(CN2CCCC(c3nc(-c4ccncc4)ncc3-c3ccccc3C)C2)c1O (stereo not given) was read as TDP1 cell noCPT -32.0% and TDP1 cell CPT inconclusive.
Screening COCOCCn1cc(CN2CCS(=O)(=O)N(Cc3ccc(-c4ccc(Cl)nc4)cc3)C(CC(C)C)C2=O)nn1 (stereo not given) returned TDP1 cell noCPT inconclusive, IL1B secr inh -7.0 and TDP1 cell CPT inconclusive.
`C=CCOn1c(=O)c(-c2ccc(OCC)cc2)[n+]([O-])c2ccccc21` gave Giardia kill 15.5, ELG1 repair inh 12.5%, TDP1 cell noCPT -20.3%, IL1B secr inh -0.3 and TDP1 cell CPT 4.9%.
`COc1cc([C@H]2c3[nH]c4ccccc4c3C[C@H]3C(=O)N4[C@@H](c5cc(OC)c(OC)c(OC)c5)c5[nH]c6ccccc6c5C[C@H]4C(=O)N23)cc(OC)c1OC` gave Giardia kill -3.3, ELG1 repair inh -12.8%, TDP1 cell noCPT 2.91µM*, TDP1 inh 0.0%, IL1B secr inh 4.6 and TDP1 cell CPT 4.61µM*.
CCCNC(=O)N1CCN(C(c2ccccc2)c2ccccc2)CC1 was read as Giardia kill -9.4, ELG1 repair inh -4.1%, TDP1 cell noCPT -26.9%, TDP1 inh 5.0%, IL1B secr inh -26.0 and TDP1 cell CPT -24.7%.
For c1csc(-c2cn3ccc4ccccc4c3n2)c1 the results were Giardia kill -13.7, ELG1 repair inh 16.4µM*, TDP1 cell noCPT -18.6%, TDP1 inh -2.8%, IL1B secr inh -62.0* and TDP1 cell CPT -13.7%.
